Test results published in PubChem BioAssay AID1159580 (chemical genetic matrix, 2015).
Several values for one entry are separate records, joined by “and”; a condition that tells them apart may be missing. Equal entries are not always repeated. The campaign covered roughly 5,500 compounds. About 2,000 (36%) were called active. Not shown: some 18% with an inconclusive outcome. Cut-off read from the data, not from the text of the source: active = normalized growth mostly below about 0.91 (no sharp cut-off); inconclusive = no clear call, values can overlap the other calls; inactive = mostly above about 0.92. This is one part of the list.

Experiment: chemical genetic growth profiling, strain panel (AID 1159580);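 note: tested at 20 µM; growth read once vehicle control cultures reached saturation at 30 °C; 1 = growth at the plate median or of vehicle wells; lower values mean less growth of the strain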
Details: S. cerevisiae deletion strains, growth OD

Measured: normalized growth

CCOC(=O)C(C)(C)Oc1ccc(Cl)cc1
inactive: locus YAL013W, strain DEP1, hits give low values 1.01 and 0.989 | locus YAL021C, strain ccr4, hits give low values 0.996 | locus YAL026C, strain drs2, hits give low values 0.989 | locus YAL030W, strain snc1, hits give low values 0.976 | locus YAL040C, strain CLN3, hits give low values 0.985 | locus YBL061C, strain skt5, hits give low values 0.978 | locus YBR009C, strain hhf1, hits give low values 0.982 | locus YBR021W, strain FUR4, hits give low values 0.988 | locus YBR023C, strain chs3, hits give low values 0.985 | locus YBR171W, strain sec66, hits give low values 0.973 | locus YBR229C, strain ROT2, hits give low values 1.01 | locus YBR231C, strain swc5, hits give low values 0.977 | locus YBR279W, strain paf1, hits give low values 0.986 | locus YCL011C, strain gbp2, hits give low values 0.991 | locus YCL016C, strain dcc1, hits give low values 0.986 | locus YCL029C, strain bik1, hits give low values 1 | locus YCL061C, strain MRC1, hits give low values 0.98 | locus YCL069W, strain vba3, hits give low values 0.981 | locus YCR088W, strain abp1, hits give low values 0.984 | locus YDL005C, strain med2, hits give low values 0.972 | locus YDL035C, strain GPR1, hits give low values 1.01 | locus YDL040C, strain nat1, hits give low values 0.979 | locus YDL074C, strain BRE1, hits give low values 1.02 | locus YDL101C, strain DUN1, hits give low values 0.999 | locus YDL134C, strain PPH21, hits give low values 0.999 | locus YDL185W, strain tfp1, hits give low values 1.01 | locus YDL192W, strain arf1, hits give low values 1.01 | locus YDR001C, strain nth1, hits give low values 0.983 | locus YDR069C, strain doa4, hits give low values 0.984 | locus YDR101C, strain arx1, hits give low values 0.99 | locus YDR137W, strain rgp1, hits give low values 0.964 | locus YDR150W, strain NUM1, hits give low values 1 | locus YDR159W, strain sac3, hits give low values 0.945 | locus YDR162C, strain NBP2, hits give low values 1.01 | locus YDR195W, strain ref2 0.954 | locus YDR297W, strain sur2, hits give low values 0.982 | locus YDR318W, strain mcm21, hits give low values 1 | locus YDR334W, strain swr1, hits give low values 0.987 | locus YDR335W, strain msn5, hits give low values 0.986 | locus YDR388W, hits give low values 0.995 | locus YDR392W, strain spt3, hits give low values 0.87 | locus YDR502C, strain sam2, hits give low values 0.996 | locus YEL003W, strain gim4, hits give low values 0.992 | locus YEL037C, strain rad23, hits give low values 1.02 | locus YEL061C, strain CIN8 (second series), hits give low values 0.981 | locus YEL061C, strain CIN8, hits give low values 1.01 | locus YER002W, strain NOP16, hits give low values 0.998 | locus YER015W, strain faa2, hits give low values 0.971 | locus YER016W, strain bim1, hits give low values 0.984 | locus YER110C, hits give low values 0.992 | locus YER111C, strain swi4, hits give low values 0.985 | locus YER155C, strain BEM2 (second series), hits give low values 0.922 | locus YER155C, strain BEM2, hits give low values 1 | locus YER167W, strain BCK2, hits give low values 0.998 | locus YFR010W, strain ubp6, hits give low values 1.01 | locus YGL078C, strain dbp3, hits give low values 1.01 | locus YGL086W, strain mad1, hits give low values 1 | locus YGL167C, strain pmr1, hits give low values 0.975 | locus YGL173C, strain kem1, hits give low values 0.984 | locus YGL227W, strain vid30, hits give low values 0.975 | locus YGL240W, strain doc1, hits give low values 0.949 | locus YGL248W, strain PDE1, hits give low values 1.01 | locus YGL253W, strain hxk2, hits give low values 1 | locus YGR078C, strain PAC10, hits give low values 1.02 | locus YGR135W, strain pre9, hits give low values 1 | locus YGR252W, strain gcn5, hits give low values 0.993 | locus YHR013C, strain ard1, hits give low values 1.02 | locus YHR027C, strain rpn1, hits give low values 0.986 | locus YHR030C, strain SLT2, hits give low values 1.01 and 0.939 | locus YHR079C, strain IRE1 (second series), hits give low values 1 | locus YHR079C, strain IRE1, hits give low values 0.946 | locus YHR094C, strain hxt1, hits give low values 0.993 | locus YHR129C, strain ARP1, hits give low values 1 | locus YHR142W, strain chs7, hits give low values 0.993 | locus YHR200W, strain rpn10, hits give low values 1 | locus YIL066C, strain RNR3, hits give low values 1.01 | locus YIL073C, strain SPO22, hits give low values 1.02 | locus YIL125W, strain kgd1, hits give low values 0.998 | locus YIR030C, strain dcg1, hits give low values 0.994 | locus YJL092W, strain hpr5, hits give low values 0.978 | locus YJL095W, strain BCK1 (second series), hits give low values 0.985 | locus YJL095W, strain BCK1, hits give low values 0.986 and 0.943 | locus YJL115W, strain asf1, hits give low values 0.965 | locus YJL129C, strain trk1, hits give low values 0.973 | locus YJL134W, strain LCB3, hits give low values 1 | locus YJL154C, strain vps35, hits give low values 0.992 | locus YJL164C, strain tpk1, hits give low values 0.985 | locus YJL166W, strain qcr8, hits give low values 0.978 | locus YJL168C, strain set2, hits give low values 0.997 | locus YJL187C, strain SWE1 (second series), hits give low values 1.01 | locus YJL187C, strain SWE1, hits give low values 0.97 | locus YJR043C, strain POL32, hits give low values 1 | locus YJR066W, strain TOR1, hits give low values 0.943
